Compound activity: PubChem BioAssay, Johns Hopkins Ion Channel Center
KCNQ2 block: inhibitors of rat KCNQ2 potassium channel. AID 2156. O88943. CHO-K1 KCNQ2, FluxOR thallium flux, 20 min; stronger effect = lower value. 310,000 compounds, 1.1% hits. B-score at 10 µM;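 active = fluorescence ratio B-score at most minus 3 library SDs, with starting brightness B-score within 2 library SDs, cut at about -5.5 in these data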
KCNQ2 pot: KCNQ2 (rat) channel potentiation; O88943; CHO-K1 KCNQ2, FluxOR thallium flux fluorescence; stronger effect = higher value; B-score at 10 µM; 310,000 compounds, 0.54% hits; AID 2239;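 active = fluorescence ratio B-score at least 3 SD of library B-scores, with initial fluorescence B-score within 3 of them, cut at about 5.3 in these data; same plate scores as AID 2156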;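 also: B-score of peak minus minimum over baseline fluorescence ratio after K+ and Tl+ stimulus; positive B-score means potentiation of KCNQ2 with more thallium influx and brighter signal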
Kir21 conf inh: confirmation of mouse Kir2.1 potassium channel inhibitors. shares compounds with KCNQ2 pot. Kir2.1-expressing cells, FluxOR thallium flux fluorescence; stronger effect = lower value. Tl flux remaining, % of negative control (stronger effect = lower value), % at 10 µM. 2,300 compounds, 41% hits. AID 2032;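 active = Primary-screen hit whose thallium flux fell at least 3 control SD below untreated wells in both duplicates, with normal baseline fluorescence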;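 also: 0% = blank wells without stimulus and 100% = stimulated no-compound controls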
Target sequence (P35561 whole entry, looked up): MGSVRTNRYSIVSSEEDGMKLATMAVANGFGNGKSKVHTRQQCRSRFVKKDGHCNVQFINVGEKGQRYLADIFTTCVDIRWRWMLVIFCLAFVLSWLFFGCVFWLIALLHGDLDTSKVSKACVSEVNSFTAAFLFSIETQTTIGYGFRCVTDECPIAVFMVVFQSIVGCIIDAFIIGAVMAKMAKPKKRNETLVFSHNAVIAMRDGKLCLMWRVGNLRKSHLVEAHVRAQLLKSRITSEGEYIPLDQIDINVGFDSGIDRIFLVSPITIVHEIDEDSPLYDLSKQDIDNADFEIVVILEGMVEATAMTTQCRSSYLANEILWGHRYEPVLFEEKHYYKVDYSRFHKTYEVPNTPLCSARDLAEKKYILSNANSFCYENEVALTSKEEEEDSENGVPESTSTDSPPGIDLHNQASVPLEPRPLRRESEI
HEK293 ctr: alters thallium flux in parental HEK293 cells, Kir2.1 counter-screen; 2,300 compounds, 19% hits; AID 2105; FluxOR thallium flux fluorescence; 0% = unstimulated blank wells; shares compounds with KCNQ2 pot; FluxOR signal as % of negative control (100 = no effect), % at 10 µM;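 active = dye signal at least 3 control SD above or below untreated wells in both duplicates, raw fluorescence within 3, either direction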;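 also: percent is based on the flux ratio of peak minus minimum fluorescence over baseline F0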
CHO-K1 Tl ctr: alters thallium flux in parental CHO-K1 cells, KCNQ2 counter-screen; shares compounds with KCNQ2 pot; FluxOR thallium flux fluorescence; zero = vehicle mean+3SD, 100% = vehicle-minus-blank window; activity increase over 3SD of controls, % at 10 µM; 1,200 compounds, 43% hits; AID 2282;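 active = signal rise of at least 3 SD above the untreated control mean, in both duplicate wells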;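 also: counter screen of KCNQ2 potentiator hits so any rise reflects channel-independent effects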
KCNQ1 sel pot: selectivity of KCNQ2 potentiators: effect on human KCNQ1 | shares compounds with KCNQ2 pot | activation over 3SD threshold, % at 10 µM | CHO KCNQ1 stable, FluxOR thallium flux fluorescence; beyond 3SD, as % of vehicle-control signal | 1,200 compounds, 28% hits;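 active = fluorescence ratio rise of at least 3 SD of vehicle wells above their mean, in both replicate wells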;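 also: 0% = vehicle mean plus 3 SD and 100% = vehicle minus unstimulated blank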
KCNQ2 pot confirm: confirmation of rat KCNQ2 potassium channel potentiators | AID 2287 | CHO-KCNQ2 cells, FluxOR thallium flux fluorescence | 1,200 compounds, 68% hits | potentiation, less the hit threshold, % at 10 µM | shares compounds with KCNQ2 pot;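 active = fluorescence ratio rising 3 SD or more over the vehicle control mean in both replicates, plus primary screen hit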;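 also: peak minus minimum thallium fluorescence divided by baseline after K/Tl stimulus; 0% = vehicle mean plus 3 SD and 100% = vehicle minus unstimulated blank difference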
Kir2-1 sel: selectivity of KCNQ2 potentiators: effect on mouse Kir2.1; shares compounds with KCNQ2 pot; HEK293 Kir2.1, FluxOR thallium flux fluorescence; activity over 3SD threshold, % at 10 µM; 1,200 compounds, 2% hits; AID 2345;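 active = fluorescence ratio rise of at least 3 SD above the vehicle-control mean, seen in both replicates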;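 also: 0% = vehicle mean plus 3 SD and 100% = vehicle minus no-stimulus blank window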
KCNQ2 W236L MoA: potentiates the retigabine-insensitive rat KCNQ2 W236L mutant channel. shares compounds with KCNQ2 pot. CHO KCNQ2-W236L, automated patch clamp current. current increase over 3SD of negative controls (%), stronger effect = higher value, % at 25 µM. 940 compounds, 10% hits. AID 2558;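 active = current increase at least 3 SD of the untreated controls above them in both duplicate recordings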
Starred values were filed as active, the others as inactive. Shown are actives, neighbours in structure and some others; about 1.6% of the full set was active somewhere.

How did Cc1ccc(N2C(=O)C(Cl)=C(N3CCOCC3)C2=O)c(C)c1 do in these assays?
KCNQ2 block: inactive; KCNQ2 pot: 1.1

How did O=C(NC(=S)Nc1ccc(N2CCCCC2)c(Cl)c1)c1cccs1 do in these assays?
KCNQ2 block: inactive; KCNQ2 pot: 6.6*; Kir21 conf inh: inactive; HEK293 ctr: inactive; CHO-K1 Tl ctr: 9.4*; KCNQ1 sel pot: 11*; KCNQ2 pot confirm: 1.0*; Kir2-1 sel: -26; KCNQ2 W236L MoA: inactive

How did CN(C)S(=O)(=O)c1cccc(NC(=O)c2ccc(OC(F)(F)F)cc2)c1 do in these assays?
KCNQ2 block: inactive; KCNQ2 pot: 2.5

Results for O=C(NC1CCCC1)C(c1ccccc1)N(Cc1ccc2c(c1)OCO2)C(=O)Cc1cccs1 (stereo unspecified) ?
KCNQ2 block: inactive; KCNQ2 pot: 0.05

Results for O=C(N/N=C/c1ccccn1)c1cc(C2CC2)nc2ccccc12 ?
KCNQ2 block: inactive

How did Cc1ccc2nc(N3CCN(CCO)CC3)nc(-c3ccccc3)c2c1 do in these assays?
KCNQ2 block: inactive; Kir21 conf inh: 48%*; HEK293 ctr: inactive

What do the screens show for `CC(=O)c1c(O)cc(=O)oc1-c1ccc(C)cc1`?
KCNQ2 block: inactive; KCNQ2 pot: 0.52

How did O=C(C[n+]1ccccc1)N/N=C/c1ccco1 do in these assays?
KCNQ2 block: inactive; KCNQ2 pot: 0.64

Results for Cc1ccc(C(=O)N2Cc3ccccc3CC2C(=O)O)cc1 (stereo unspecified) ?
KCNQ2 block: inactive; KCNQ2 pot: 2.3

Results for COc1ccccc1OCCCc1c(C)n[nH]c1C ?
KCNQ2 block: inactive; KCNQ2 pot: 5.8*; Kir21 conf inh: inactive; HEK293 ctr: inactive; CHO-K1 Tl ctr: 42*; KCNQ1 sel pot: -8; KCNQ2 pot confirm: -6; Kir2-1 sel: -47; KCNQ2 W236L MoA: inactive

How did Cc1ccccc1NC(=O)CSc1nnc(C)c2ccccc12 do in these assays?
KCNQ2 block: inactive

What do the screens show for `O[C@@H](c1cc(C(F)(F)F)nc2c(C(F)(F)F)cccc12)[C@H]1CCCCN1`?
KCNQ2 block: inactive; KCNQ2 pot: 0.92

What do the screens show for `CCN(CC)S(=O)(=O)c1cccc(-c2nnc(SC(C)C#N)n2Cc2ccccc2)c1` (stereo unspecified)?
KCNQ2 block: inactive

How did COc1ccc(C(O)(CCC(C)C)C(CN2CCOCC2)c2ccc(Cl)cc2)cc1 (stereo unspecified) do in these assays?
KCNQ2 block: inactive; KCNQ2 pot: 6.4*; Kir21 conf inh: inactive; HEK293 ctr: inactive; CHO-K1 Tl ctr: -24; KCNQ1 sel pot: 46*; KCNQ2 pot confirm: -4; Kir2-1 sel: -30

Results for Nc1nc2c(s1)CCCCCCCCCC2 ?
KCNQ2 block: inactive; KCNQ2 pot: 6*; Kir21 conf inh: 64%*; HEK293 ctr: 70%*; CHO-K1 Tl ctr: -40; KCNQ1 sel pot: 89*; KCNQ2 pot confirm: -9; Kir2-1 sel: -73; KCNQ2 W236L MoA: inactive

What do the screens show for `COc1cccc(/C=N/n2c(SC)nnc2-c2ccccc2)c1O`?
KCNQ2 block: inactive; KCNQ2 pot: 5.3*; Kir21 conf inh: inactive; HEK293 ctr: inactive; CHO-K1 Tl ctr: -24; KCNQ1 sel pot: -4; KCNQ2 pot confirm: -13; Kir2-1 sel: -29

How did CN(C)CCC(=O)c1ccc(F)cc1 do in these assays?
KCNQ2 block: inactive

What do the screens show for `CC(=O)NNC(=O)c1[nH]c2ccc(Br)cc2c1-c1ccccc1`?
KCNQ2 block: inactive; KCNQ2 pot: 3.3

What do the screens show for `O=C1NC(c2ccccc2)=C(c2nc3ccccc3s2)C(c2ccc(O)cc2)N1` (stereo unspecified)?
KCNQ2 block: inactive; KCNQ2 pot: 15*; Kir21 conf inh: inactive; HEK293 ctr: inactive; CHO-K1 Tl ctr: -20; KCNQ1 sel pot: -1; KCNQ2 pot confirm: 11*; Kir2-1 sel: -33; KCNQ2 W236L MoA: inactive

How did N#CC1=C(N)N(c2ccccc2)C(c2ccco2)C1(C#N)C#N (stereo unspecified) do in these assays?
KCNQ2 block: inactive

How did N=C1/C(=C\c2ccc(-c3cc(Cl)cc(Cl)c3)o2)C(=O)N=C2SC=C(c3ccccc3)N12 do in these assays?
KCNQ2 block: inactive; KCNQ2 pot: 0.75

How did Cc1cc(NC(=O)CN(C)C)c([N+](=O)[O-])cc1C do in these assays?
KCNQ2 block: inactive

What do the screens show for `CCOC(=O)CSc1nnc([C@H](Cc2ccccc2)NC(=O)OC(C)(C)C)o1`?
KCNQ2 block: inactive

What do the screens show for `CC(=O)Nc1ccc(NC(=O)CSc2nnc(-c3cccnc3)o2)cc1`?
KCNQ2 block: inactive; KCNQ2 pot: 2.3

Results for COc1cc(NC(=O)c2cc(C)nc3ccccc23)cc(OC)c1OC ?
KCNQ2 block: inactive

How did CCn1c(=O)c(C(=O)Nc2ccccc2S(N)(=O)=O)c(O)c2ccccc21 do in these assays?
KCNQ2 block: inactive; KCNQ2 pot: 8*; Kir21 conf inh: inactive; HEK293 ctr: inactive; CHO-K1 Tl ctr: 53*; KCNQ1 sel pot: -11; KCNQ2 pot confirm: 11*; Kir2-1 sel: -41; KCNQ2 W236L MoA: inactive

What do the screens show for `NC(=O)C(c1ccc(Cl)cc1)c1ncc(C(F)(F)F)cc1Cl` (stereo unspecified)?
KCNQ2 block: inactive; KCNQ2 pot: 3.4

How did S=c1nc(Cc2ccccc2)[nH]c2ccccc12 do in these assays?
KCNQ2 block: inactive; KCNQ2 pot: 11*; Kir21 conf inh: inactive; HEK293 ctr: 323%*; CHO-K1 Tl ctr: 45*; KCNQ1 sel pot: -13; KCNQ2 pot confirm: 40*; Kir2-1 sel: -30; KCNQ2 W236L MoA: inactive

What do the screens show for `O=C1COc2ccc(N3C(=O)c4ccccc4C3=O)cc2N1`?
KCNQ2 block: inactive; KCNQ2 pot: 1.8

How did O=C(Nc1cccc(-c2cn3c(n2)SCC3)c1)c1ccc(Br)o1 do in these assays?
KCNQ2 block: inactive

How did COc1cc(C2Sc3ccccc3NC3=C2C(=O)OC3)cc(OC)c1OC (stereo unspecified) do in these assays?
KCNQ2 block: inactive

How did Cc1ccc(C(=O)NC(C)c2ccc(C)c(C)c2)s1 (stereo unspecified) do in these assays?
KCNQ2 block: inactive; KCNQ2 pot: 12*; Kir21 conf inh: inactive; HEK293 ctr: inactive; CHO-K1 Tl ctr: -3; KCNQ1 sel pot: 30*; KCNQ2 pot confirm: 27*; Kir2-1 sel: -46; KCNQ2 W236L MoA: inactive

How did Cc1ccc(N(C)C(=O)c2cc(S(=O)(=O)N3CCCC3)cn2C)cc1 do in these assays?
KCNQ2 block: inactive

How did O=C(CC12CC3CC(CC(C3)C1)C2)Nc1cccc2ncccc12 do in these assays?
KCNQ2 block: inactive; KCNQ2 pot: 11*; Kir21 conf inh: inactive; HEK293 ctr: inactive; CHO-K1 Tl ctr: -17; KCNQ1 sel pot: -16; KCNQ2 pot confirm: 45*; Kir2-1 sel: -28; KCNQ2 W236L MoA: inactive
